These results are taken from PubChem BioAssay.

Values without a mark were called inactive. The source made the active and inactive calls.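 How the source made its calls, unless noted: active means mean inhibition over 43.08%, the solvent-only control mean plus 3 SD; inactive means the rest.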

Nuclear receptor coactivator 3 (Homo sapiens), sequence (Q9Y6Q9 whole entry, looked up, the tested form may be a part): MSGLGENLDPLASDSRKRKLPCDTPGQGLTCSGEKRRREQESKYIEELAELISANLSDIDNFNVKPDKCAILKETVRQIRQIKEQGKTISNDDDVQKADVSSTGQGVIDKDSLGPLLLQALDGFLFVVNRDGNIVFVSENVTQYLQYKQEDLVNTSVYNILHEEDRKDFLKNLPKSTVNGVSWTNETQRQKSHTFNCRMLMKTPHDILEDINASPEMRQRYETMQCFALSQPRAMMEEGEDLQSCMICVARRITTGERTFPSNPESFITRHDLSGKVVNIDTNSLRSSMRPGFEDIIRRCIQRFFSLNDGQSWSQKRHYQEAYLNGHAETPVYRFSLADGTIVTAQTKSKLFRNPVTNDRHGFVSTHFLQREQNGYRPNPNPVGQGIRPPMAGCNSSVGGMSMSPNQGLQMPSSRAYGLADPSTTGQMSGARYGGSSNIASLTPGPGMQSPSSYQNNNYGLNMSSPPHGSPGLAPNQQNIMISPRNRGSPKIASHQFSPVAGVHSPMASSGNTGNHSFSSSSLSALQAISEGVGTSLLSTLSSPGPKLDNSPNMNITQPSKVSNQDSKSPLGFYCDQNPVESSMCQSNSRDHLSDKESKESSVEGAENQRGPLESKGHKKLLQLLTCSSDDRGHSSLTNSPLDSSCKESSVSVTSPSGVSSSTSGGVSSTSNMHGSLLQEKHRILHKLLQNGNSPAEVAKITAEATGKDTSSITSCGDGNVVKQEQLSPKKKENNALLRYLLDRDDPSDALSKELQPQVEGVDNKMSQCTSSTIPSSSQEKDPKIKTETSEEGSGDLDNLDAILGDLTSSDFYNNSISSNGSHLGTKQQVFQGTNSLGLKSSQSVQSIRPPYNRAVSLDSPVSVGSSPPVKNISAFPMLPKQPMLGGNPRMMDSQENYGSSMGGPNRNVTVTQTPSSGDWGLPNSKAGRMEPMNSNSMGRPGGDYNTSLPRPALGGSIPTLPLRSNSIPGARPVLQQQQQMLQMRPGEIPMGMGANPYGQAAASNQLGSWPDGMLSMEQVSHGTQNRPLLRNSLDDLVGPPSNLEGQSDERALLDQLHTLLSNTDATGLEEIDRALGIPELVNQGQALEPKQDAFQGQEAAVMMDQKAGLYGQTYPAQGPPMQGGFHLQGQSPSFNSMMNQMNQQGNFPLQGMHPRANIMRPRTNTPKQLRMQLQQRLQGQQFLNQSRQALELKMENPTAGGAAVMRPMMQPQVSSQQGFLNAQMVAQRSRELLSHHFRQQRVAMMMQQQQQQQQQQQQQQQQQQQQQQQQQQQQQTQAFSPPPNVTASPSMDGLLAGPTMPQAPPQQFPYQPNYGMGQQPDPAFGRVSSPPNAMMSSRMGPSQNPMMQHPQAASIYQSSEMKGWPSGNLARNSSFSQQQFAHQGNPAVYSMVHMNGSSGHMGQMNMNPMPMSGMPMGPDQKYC

One experiment addresses Nuclear receptor coactivator 3 (Homo sapiens) (UniProt Q9Y6Q9). The experiment in a line: NCOA3 GAL4-fusion reporter inhibition – cell-based, luminescence, quadruplicate, confirmation (AID 588792).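 Further: 0% = DMSO treated cells and 100% = gossypol at 36 µM.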 The following applies: HEK293 GAL4-SRC3 luciferase reporter, at 3.6 µM, hits give high values.
What is called inhibition is the change of the read-out against control, counted positive when it falls. With `O=C(COc1ccccc1O)NNc1ccccc1`, the inhibition was 11.6%.
Same read-out and setting: with `CC(=O)N1CCN(c2ncnc3ccccc23)CC1` the figure was 29.2%; with `CCCCC(=O)NC(c1cccs1)c1cc(Cl)c2cccnc2c1O` (stereo not given), 44.5% (active).
As for `c1nc(NCc2ccc3c(c2)OCO3)c2cc(-c3ccoc3)ccc2n1`, the inhibition was 70.4% (active).
The same measure, in the same setting: then `CC(=O)c1cccc(NC(=O)Nc2cccnc2)c1`, with 64.6% (active); and `COc1ccc2[nH]c3c(c2c1)CCNC3=O`, with 53.2% (active).
On the same count and under the same terms, with `O=C(N/N=C/c1cc(O)ccc1Br)c1cccnc1` the figure was 17.6%.
Consider `Cn1c(Sc2ccc(Cl)cc2)c(C=O)c2ccccc21`, for which the inhibition is 52.3% (active).
The same measure, in the same setting: then `CC1CCN(Cc2c(C(=O)N/N=C/c3ccccc3O)nnn2-c2nonc2N)CC1`, with 57.7% (active).
Consider `CC(C)n1cc(/C=C/c2cc[n+](C)cc2)c2ccccc21`, for which the inhibition was 14%.
Same read-out and setting: with `COc1cccc(-c2ccc3ncnc(NCc4ccc5c(c4)OCO5)c3c2)c1` the figure was 37.3%.
On the same count and under the same terms, then `Clc1ccc(-c2csc3ncnc(NCCN4CCOCC4)c23)cc1`, with 32.2%; and `O=C(N/N=C/c1cc(Cl)cc(Cl)c1O)c1ccncc1`, with 26.5%.
On the same count and under the same terms, then `Cc1cc(=O)[nH]c(NN=Cc2cc(Br)ccc2O)n1`, with 76.2% (active); and `C#CCN(C[C@@H]1[C@@H](OC(=O)NCCCCCC)[C@@H](OC(=O)NCCCCCC)Cn2c(=O)ccc(=O)n21)S(=O)(=O)c1ccc(C)cc1`, with 23.3%; and `COc1cc(C(=O)N/N=C(\c2ccccc2)c2ccccn2)cc(OC)c1OC`, with 32.9%.
In the case of `CN(C)/C=C/C(=O)c1ccc2noc(-c3ccccc3)c2c1`, the inhibition is 55.5% (active).
On the same count and under the same terms, then `CCOC(=O)N=Nc1c2ccccc2c2nc3no[nH]c3nc12`, with 95.7% (active).
On the same count and under the same terms, with `O=C(NNC1=Nc2cccc3cccc1c23)c1ccccc1Br` the figure was 19.4%; with `CCOc1cc(C(N)=O)cc(Br)c1OCC`, 37.3%.
Still for that read-out and setting: then `c1ccc2c(-c3cncc4ccccc34)cncc2c1`, with 31.4%; and `COc1ccc(-c2c[n+]3c(n2-c2ccccc2)CCCCC3)cc1`, with 43.4% (active).
As to `COc1ccc(C(=O)Cn2c(C(C)=O)nc3ccccc32)cc1`, the inhibition was -0.47%.
With `CCCCCCCCCn1c2c(c(=N)c3c1CCC3)CCC2`, the inhibition was 89.7% (active).
Same read-out and setting: with `COC(=O)c1cc2c(n1S(=O)(=O)c1ccc(C)cc1)C(=O)C(=O)c1[nH]cc(C(=O)OCc3ccccc3)c1-2` the figure was 96.9% (active); with `O=C(NCc1ccc(Cl)cc1)c1csc(-c2cccnc2)n1`, 13.6%.
Take `Cc1nc(N)c(CC(Br)CBr)c(Cl)n1` (stereo not given): the inhibition was 31.8%.
Still for that read-out and setting: with `O=C(Nc1nc(-c2ccccc2)cs1)c1ccc(N2CCOCC2)c([N+](=O)[O-])c1` the figure was 56.2% (active); with `NC(=O)C(C(=O)/C=C/c1ccc(Cl)cc1)=C1SCCS1`, 29.4%.
Still for that read-out and setting: with `CCc1ccc(-c2cc(C(F)(F)F)n3nc(C(=O)Nc4cnn(Cc5ccc(C)cc5)c4)cc3n2)s1` the figure was 10.1%.
On the same count and under the same terms, with `O=C(CNS(=O)(=O)Cc1ccccc1)NNc1ccccc1` the figure was 3.12%.
As to `CN(CC1CCCO1)S(=O)(=O)c1ccc(C(=O)Nc2nc3cc4c(cc3s2)OCO4)cc1` (stereo not given), the inhibition is 14.7%.
The same measure, in the same setting: with `CCCN(CCC)c1nc(-c2ccccn2)nc2ccccc12` the figure was 80% (active).
On to `CCCCC(=O)OCC(=O)C1(O)Cc2c(O)c3c(c(O)c2C(OC2CC(NC(=O)C(F)(F)F)C(O)C(C)O2)C1)C(=O)c1c(OC)cccc1C3=O` (stereo not given), for which the inhibition is 26%.
For `Cc1cc(/C=C2\Cc3ccccc3C2=O)c(C)n1-c1ccccc1`, the inhibition was 53.5% (active).
Same read-out and setting: with `COc1cccc2nc3c(C(=O)NCCN(C)C)cccc3cc12` the figure was 35.9%; with `Cc1ccc(C(=O)NCCn2cc(SCC(=O)Nc3nnc(C)s3)c3ccccc32)cc1`, 18.6%; with `CCN(CC)CCCNc1ccc2ncn3c4ccc(O)cc4c(=O)c1c23`, 16.5%.
Same read-out and setting: with `O=C(Nc1cccnc1)c1ccc(C(=O)Nc2cccnc2)cc1` the figure was 32.2%.
On the same count and under the same terms, with `Cn1nnnc1N=N/C(=N/Nc1ccccc1)c1ccccc1` the figure was 79.8% (active).

For a further experiment, the system named is transactivating tegument protein VP16 (Human herpesvirus 1), Gal4-VP16 luciferase reporter. The experiment in a line: repression of VP16-driven luciferase reporter – cell-based, luminescence, high throughput, counter-screen for SRC3 inhibitor project (AID 588794; in the data active means inhibition above about 30%). To be noted: mammalian cells, at 3.6 µM, hits give high values. On the technique in general: A reporter such as luciferase makes a cellular process visible.
As to `O=C(COc1ccccc1O)NNc1ccccc1`, the inhibition was 24%.
Same read-out and setting: with `CC(=O)N1CCN(c2ncnc3ccccc23)CC1` the figure was 26.3%.
The same measure, in the same setting: then `CCCCC(=O)NC(c1cccs1)c1cc(Cl)c2cccnc2c1O` (stereo not given), with 40.6% (active); and `c1nc(NCc2ccc3c(c2)OCO3)c2cc(-c3ccoc3)ccc2n1`, with 51.5% (active); and `CC(=O)c1cccc(NC(=O)Nc2cccnc2)c1`, with 36.1% (active).
Same read-out and setting: then `COc1ccc2[nH]c3c(c2c1)CCNC3=O`, with 42.7% (active).
Consider `O=C(N/N=C/c1cc(O)ccc1Br)c1cccnc1`, for which the inhibition is 37.5% (active).
Still for that read-out and setting: with `Cn1c(Sc2ccc(Cl)cc2)c(C=O)c2ccccc21` the figure was 43.6% (active).
On the same count and under the same terms, with `CC1CCN(Cc2c(C(=O)N/N=C/c3ccccc3O)nnn2-c2nonc2N)CC1` the figure was 41.1% (active).
Same read-out and setting: then `CC(C)n1cc(/C=C/c2cc[n+](C)cc2)c2ccccc21`, with 21%; and `COc1cccc(-c2ccc3ncnc(NCc4ccc5c(c4)OCO5)c3c2)c1`, with 30.1% (active); and `Clc1ccc(-c2csc3ncnc(NCCN4CCOCC4)c23)cc1`, with 25.3%.
Turning to `O=C(N/N=C/c1cc(Cl)cc(Cl)c1O)c1ccncc1`, the inhibition was 40.9% (active).
The same measure, in the same setting: with `Cc1cc(=O)[nH]c(NN=Cc2cc(Br)ccc2O)n1` the figure was 64% (active).
The same measure, in the same setting: then `C#CCN(C[C@@H]1[C@@H](OC(=O)NCCCCCC)[C@@H](OC(=O)NCCCCCC)Cn2c(=O)ccc(=O)n21)S(=O)(=O)c1ccc(C)cc1`, with 31.7% (active).
On the same count and under the same terms, then `COc1cc(C(=O)N/N=C(\c2ccccc2)c2ccccn2)cc(OC)c1OC`, with 23.2%.
For `CN(C)/C=C/C(=O)c1ccc2noc(-c3ccccc3)c2c1`, the inhibition was 28.1%.
Regarding `CCOC(=O)N=Nc1c2ccccc2c2nc3no[nH]c3nc12`, the inhibition was 93.1% (active).
Same read-out and setting: then `O=C(NNC1=Nc2cccc3cccc1c23)c1ccccc1Br`, with 22.2%; and `CCOc1cc(C(N)=O)cc(Br)c1OCC`, with 22.4%; and `c1ccc2c(-c3cncc4ccccc34)cncc2c1`, with 32.7% (active).
Same read-out and setting: with `COc1ccc(-c2c[n+]3c(n2-c2ccccc2)CCCCC3)cc1` the figure was 39.6% (active); with `COc1ccc(C(=O)Cn2c(C(C)=O)nc3ccccc32)cc1`, -3.82%; with `CCCCCCCCCn1c2c(c(=N)c3c1CCC3)CCC2`, 85.2% (active).
`COC(=O)c1cc2c(n1S(=O)(=O)c1ccc(C)cc1)C(=O)C(=O)c1[nH]cc(C(=O)OCc3ccccc3)c1-2`: the inhibition was 93.6% (active).
The same measure, in the same setting: with `O=C(NCc1ccc(Cl)cc1)c1csc(-c2cccnc2)n1` the figure was 16.3%; with `Cc1nc(N)c(CC(Br)CBr)c(Cl)n1` (stereo not given), 35.4% (active); with `O=C(Nc1nc(-c2ccccc2)cs1)c1ccc(N2CCOCC2)c([N+](=O)[O-])c1`, 61.4% (active).
Still for that read-out and setting: then `NC(=O)C(C(=O)/C=C/c1ccc(Cl)cc1)=C1SCCS1`, with 36.6% (active); and `CCc1ccc(-c2cc(C(F)(F)F)n3nc(C(=O)Nc4cnn(Cc5ccc(C)cc5)c4)cc3n2)s1`, with 9.55%.
As to `O=C(CNS(=O)(=O)Cc1ccccc1)NNc1ccccc1`, the inhibition is 12.1%.
Still for that read-out and setting: with `CN(CC1CCCO1)S(=O)(=O)c1ccc(C(=O)Nc2nc3cc4c(cc3s2)OCO4)cc1` (stereo not given) the figure was 39.8% (active).
On the same count and under the same terms, then `CCCN(CCC)c1nc(-c2ccccn2)nc2ccccc12`, with 35.2% (active).
Still for that read-out and setting: with `CCCCC(=O)OCC(=O)C1(O)Cc2c(O)c3c(c(O)c2C(OC2CC(NC(=O)C(F)(F)F)C(O)C(C)O2)C1)C(=O)c1c(OC)cccc1C3=O` (stereo not given) the figure was 10.2%; with `Cc1cc(/C=C2\Cc3ccccc3C2=O)c(C)n1-c1ccccc1`, 18.6%; with `COc1cccc2nc3c(C(=O)NCCN(C)C)cccc3cc12`, 39.9% (active).
Turning to `Cc1ccc(C(=O)NCCn2cc(SCC(=O)Nc3nnc(C)s3)c3ccccc32)cc1`, the inhibition was 4.22%.
The same measure, in the same setting: then `CCN(CC)CCCNc1ccc2ncn3c4ccc(O)cc4c(=O)c1c23`, with 51.3% (active).
Still for that read-out and setting: with `O=C(Nc1cccnc1)c1ccc(C(=O)Nc2cccnc2)cc1` the figure was 19.1%.
Consider `Cn1nnnc1N=N/C(=N/Nc1ccccc1)c1ccccc1`, for which the inhibition was 42.9% (active).
